{"source": "PubChem BioAssay (Tox21)", "note": "Results filed as inconclusive are left out. Entries that show only a call come without a potency. Active and inactive are the calls of the source. Calls come from the whole dose curve; as a rule, active = well fitted cell-killing curve with a large enough effect in the repeat runs; inconclusive = weak or mixed curves; inactive = flat fitted curve, though single readings scatter. Potency is the fitted concentration of half-maximal effect."}
{"assay": "qHTS assay to identify small molecule antagonists of the estrogen related receptor (ERR) signaling pathway from Tox21 library - cell viability counter screen (AID 1224834); note: nearly all actives have a fitted effect of over 30% in size", "conditions": "ERR reporter cells viability, CellTiter-Fluor, 17.5 h; series mostly up to 92.4 µM", "source_text": "National Center for Advancing Translational Sciences [NCATS]\nNIH Chemical Genomics Center [NCGC]\nU.S. Environmental Protection Agency [EPA]\nNational Institutes of Environmental Health Sciences [NIEHS]\nNational Toxicology Program [NTP]\nU.S. Food and Drug Administration [FDA]\nEstrogen related receptors (ERRs), the first orphan nuclear receptors discovered, play an important role in the control of cellular energy metabolism. ERRs are required for high-energy production in response to the environmental challenges. ERR-alpha was also identified as an adverse marker for breast cancer progression; ERR-alpha-positive tumors have a poor prognosis. To screen and to identify environmental compounds that perturb the ERR signaling pathways could provide valuable information for potential therapeutic or preventive measures in the treatment of metabolic disease. To differentiate true ERR antagonists or agonist from cytotoxic substances, the assay is multiplexed with cell viability assay.\nTox21 Assay Protocol Summary:\nThe ERR cells were dispensed at 2,000 cells/5 ul/well in 1536-well white plates using a Multidrop dispenser. After the assay plates were incubated at a 37 C/5% CO2 incubator for 6 hours, 23 nL of compounds dissolved in DMSO, positive and negative controls or DMSO only was transferred to the assay plate by a pin tool. The plates were incubated at 37 C for 17.5 hours. 1 ul/well of CellTiter-Fluor reagent was added into the assay plates using a Flying Reagent Dispenser. After 30-minute incubation at 37 C/5% CO2, the fluorescence intensity in the plates was measured using a ViewLux plate reader."}
{"smiles": "CCN(O)CC", "Potency": "inactive"}
{"smiles": "OCCN(CCO)CCN(CCO)CCO", "Potency": "inactive"}
{"smiles": "CN(C)CC[C@@H](c1ccc(Cl)cc1)c1ccccn1", "Potency": "inactive"}
{"smiles": "CC(C)C[C@H](NC(=O)OCC1c2ccccc2-c2ccccc21)C(=O)O", "Potency": "inactive"}
{"smiles": "CC1(C)C(=O)N(Cl)C(=O)N1Br", "Potency": "inactive"}
{"smiles": "CN(C)Cc1ccccc1", "Potency": "inactive"}
{"smiles": "CCOC(=O)NCCC[Si](OCC)(OCC)OCC", "Potency": "inactive"}
{"smiles": "CN(CC1(C)CCCO1)S(=O)(=O)c1ccc(Cl)c(S(N)(=O)=O)c1", "note": "(stereo not given)", "Potency": "inactive"}
{"smiles": "COC(=O)/C=C(/C)N", "Potency": "inactive"}
{"smiles": "CN1[C@@H]2CC[C@H]1CC(OC(=O)c1c[nH]c3ccccc13)C2", "note": "(stereo not given in full)", "Potency": "inactive"}
{"smiles": "CC/C=C\\CCOC(=O)C(C)C", "Potency": "inactive"}
{"smiles": "Cc1onc(-c2ccccc2)c1C(=O)Cl", "Potency": "inactive"}
{"smiles": "O=c1oc2c(O)c(O)cc3c(=O)oc4c(O)c(O)cc1c4c23", "viability change, negative = cytotoxic": "-2.26% [at 19 µM] (inactive)"}
{"smiles": "CS(=O)(=O)c1ccc([C@@H](O)[C@@H](CF)NC(=O)C(Cl)Cl)cc1", "Potency": "inactive"}
{"smiles": "O=S(=O)(O)C(F)(F)F", "Potency": "inactive"}
{"smiles": "COc1cc(Cl)ccc1Cl", "Potency": "inactive"}
{"smiles": "Cc1c(N)cccc1N", "Potency": "inactive"}
{"smiles": "CCCOc1ccc2c(c1)CC[C@@H]1[C@@H]2CC[C@]2(C)C(OC)CC[C@@H]12", "note": "(stereo not given in full)", "Potency": "inactive"}
{"smiles": "CC(=O)N(CC(O)CN(C(C)=O)c1c(I)c(C(=O)NCC(O)CO)c(I)c(C(=O)NCC(O)CO)c1I)c1c(I)c(C(=O)NCC(O)CO)c(I)c(C(=O)NCC(O)CO)c1I", "note": "(stereo not given)", "Potency": "inactive"}
{"smiles": "CC(C)Nc1nc(N)nc(Cl)n1", "Potency": "inactive"}
{"smiles": "CC(C)NCC(O)COc1ccc(CCOCC2CC2)cc1", "note": "(stereo not given)", "Potency": "inactive"}
{"smiles": "O=C(O)c1cccc(Cl)c1Cl", "Potency": "inactive"}
{"smiles": "OCc1ccccc1O", "Potency": "inactive"}
{"smiles": "CCNCCO", "Potency": "inactive"}
{"smiles": "CC1=CC(=O)CC(C)(C)C1=O", "Potency": "inactive"}
{"smiles": "Nc1ccc2ccccc2c1S(=O)(=O)O", "Potency": "inactive"}
{"smiles": "CCC(=O)c1ccc2c(c1)N(CCCN(C)C)c1ccccc1S2", "Potency": "26.6 µM (active)"}
{"smiles": "CN1CCN(c2c(F)cc3c(=O)c(C(=O)O)cn4c3c2SCC4)CC1", "Potency": "inactive"}
{"smiles": "CC(C)C(=O)OC/C=C/c1ccccc1", "Potency": "inactive"}
{"smiles": "CCCCC(=O)O[C@]1(C(=O)CO)[C@H](C)C[C@H]2[C@@H]3CCC4=CC(=O)C=C[C@]4(C)[C@@]3(F)[C@@H](O)C[C@@]21C", "Potency": "inactive"}
{"smiles": "O=C(C(Cl)Cl)N1CCOC12CCCCC2", "Potency": "inactive"}
{"smiles": "CCC1(C)NC(=O)NC1=O", "note": "(stereo not given)", "Potency": "inactive"}
{"smiles": "O=C(O)CN(CCN(CC(=O)O)CC(=O)O)CCN(CC(=O)O)CC(=O)O", "viability change, negative = cytotoxic": "4.74% [at 19 µM] (inactive)"}
{"smiles": "CCOC(=O)c1cc(=O)c2c(OCC(COc3cccc4oc(C(=O)OCC)cc(=O)c34)OC(=O)[C@@H](N)CCCCN)cccc2o1", "Potency": "inactive"}
{"smiles": "Cc1cc2c(s1)Nc1ccccc1N=C2N1CCN(C)CC1", "Potency": "5.96 µM (active)"}
{"smiles": "CCCC(CCC)(C(=O)OCC)C(=O)OCC", "Potency": "inactive"}
{"smiles": "Nc1ccc(Oc2ccc(N)c(N)c2)cc1", "Potency": "27.3 µM (active)"}
{"smiles": "CCC(=O)O[C@]1(C(=O)SCF)[C@H](C)C[C@H]2[C@@H]3C[C@H](F)C4=CC(=O)C=C[C@]4(C)[C@@]3(F)[C@@H](O)C[C@@]21C", "Potency": "inactive"}
{"smiles": "CC(C)(C)C1CCCCC1=O", "note": "(stereo not given)", "Potency": "inactive"}
{"smiles": "CC1(O)CSC(C)(O)CS1", "note": "(stereo not given)", "Potency": "inactive"}
